# Experimental data reported in PubChem BioAssay (NCATS).
# Results filed as inconclusive are left out. A call without a number means that no potency is given here. A number with no mark means an inactive call. The source made the active and inactive calls. Calls follow the shape of the dose curve; as a rule, active = well fitted curve in the direction sought with a large enough effect; inconclusive = small, poorly fitted or top-dose-only effect, or another doubt; inactive = no such curve, though single readings can be large; an effect the other way counts as inactive or inconclusive.
# Columns and labels:
# [1] = qHTS assay to identify small molecule inhibitors of chordoma cells - UCH-2 (AID 1259356); also: potency is read from the fitted curve at half-maximal effect
# [2] = P-glycoprotein substrates identified in KB-8-5-11 adenocarcinoma cell line, qHTS therapeutic library screen (AID 1346987); also: nearly all actives have a fitted effect of over 65% in size; also: potency is read from the fitted curve at half-maximal effect
# In short: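 Luminescence from CellTiter-Glo, read 5 min after addition, quantified survival of KB-8-5-11 (P-gp-overexpressing) cells exposed to compounds for 72 h. AC50 was derived from concentration-response curves.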
# [3] = P-glycoprotein substrates identified in KB-3-1 adenocarcinoma cell line, qHTS therapeutic library screen (AID 1346986); also: nearly all actives have a fitted effect of over 60% in size
# In short: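 In 1536-well format, 500 cells/well received pinned compound titrations and were incubated 72 h, 5% CO2. Viability was read by CellTiter-Glo; cytotoxic if AC50 < 10 uM and efficacy >50%.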
compound,measurement,setting,value
O=S(=O)(O)c1cc(O)ccc1O,Potency,[1],inactive
same,Potency,[2],inactive
O=C1C=C2C=C[C@@H]3C[C@@]2(O1)[C@H]1CCCCN31,Potency,[1],inactive
C[C@@H](Cc1ccccc1)N(C)C,Potency,[1],inactive
same,Potency,[2],inactive
C[C@@H](CO)NC(=O)[C@@H]1C=C2c3cccc4[nH]cc(c34)C[C@H]2N(C)C1,Potency,[1],inactive
CCC1(C)CC(=O)NC(=O)C1,Potency,[1],inactive
C=C[C@H]1CN2CC[C@H]1C[C@@H]2[C@@H](O)c1ccnc2ccccc12,Potency,[1],inactive
O=C1CN(O)C(c2ccccc2)=c2cc(Cl)ccc2=N1,Potency,[1],inactive
same,Potency,[2],inactive
c1cc2c(c(NC3=NCCN3)c1)CCCC2,Potency,[1],inactive
same,Potency,[2],inactive
Oc1cccc[c]1[Hg][Cl],Potency,[1],13 µM (active)
same,Potency,[2],5.17 µM (active)
Cc1cc(C)cc(C(=O)OC2C[C@H]3CC[C@@H](C2)N3C)c1 (some centres not stated),Potency,[1],inactive
CN(C)CCCCCCN(C)C (tested in a mixture with another compound),Potency,[1],inactive
same,Potency,[2],inactive
COc1cc2c(cc1OC)[C@@]13CCN4CC5=CCO[C@H]6CC(=O)N2[C@H]1[C@H]6[C@H]5C[C@H]43,Potency,[1],inactive
same,Potency,[2],inactive
[Cl-].[Cl-].[Hg+2],Potency,[1],inactive
same,Potency,[2],3.66 µM (active)
CC(=O)OO,Potency,[1],inactive
same,Potency,[2],inactive
OC[C@@H](O)[C@H]1O[C@@H]2O[C@@H](C(Cl)(Cl)Cl)O[C@@H]2[C@H]1O,Potency,[1],inactive
same,Potency,[2],inactive
O=CC=O,Potency,[1],inactive
CCOP(=O)(OCC)O/C(=C/Cl)c1ccc(Cl)cc1Cl,Potency,[1],inactive
same,Potency,[2],10.3 µM (active)
CN(C)[C@@H]1C(=O)C(C(N)=O)=C(O)[C@@]2(O)C(=O)C3=C(O)c4c(O)ccc(Cl)c4[C@@](C)(O)[C@H]3C[C@@H]12,Potency,[1],inactive
same,Potency,[2],inactive
C=CC[C@]1(O)CC[C@H]2[C@@H]3CCC4=CCCC[C@@H]4[C@H]3CC[C@@]21C,Potency,[1],inactive
O=c1ccc2cc(O[C@@H]3O[C@H](CO)[C@@H](O)[C@H](O)[C@H]3O)c(O)cc2o1,Potency,[1],inactive
O=C(O)c1ccnc2cc(C(OCCN3CCCCC3)c3ccccc3Cl)[nH]c12 (configuration not stated),Potency,[3],inactive
CCC1(c2ccccc2)C(=O)NC(=O)NC1=O,Potency,[1],inactive
same,Potency,[2],inactive
O=[N+]([O-])C(Br)(CO)CO,Potency,[1],inactive
same,Potency,[2],inactive
CC1=C2C(=O)C3[C@@H](CC=C4C[C@@H](O)CC[C@@]43C)[C@@H]2CC[C@]12O[C@@H]1C[C@H](C)CN[C@H]1[C@H]2C (some centres not stated),Potency,[3],inactive
same,Potency,[2],inactive
CCCCCCn1c(=O)c(C(=O)Nc2ccc(C(=O)OCCC)cc2)c(O)c2ccccc21,outcome,[3],inactive [at 9.29 µM]
O=C1CCO1,Potency,[1],inactive
same,Potency,[2],inactive
CC(C)(C)c1cc(C(C)(C)C)c2c(c1)C(O)(C(F)(F)F)C(=O)O2 (configuration not stated),Potency,[3],inactive
same,Potency,[2],inactive
COC(=O)C1(C)CCC(O)C2(C)c3cc(O)c(C(C)C)cc3C(O)C(OC(C)=O)C12 (configuration not stated),Potency,[3],inactive
same,Potency,[2],inactive
CCN1CC2(COC)C3[C@@H](OC)C4C1C3(C1C[C@]3(O)[C@H](OC(=O)c5ccccc5)C1[C@]4(OC(C)=O)[C@@H](O)[C@@H]3OC)[C@H](OC)C[C@H]2O (some centres not stated),Potency,[3],inactive
same,Potency,[2],inactive
CCN1C[C@]2(COC(=O)c3ccccc3N3C(=O)C[C@H](C)C3=O)CC[C@H](OC)[C@@]34[C@@H]5C[C@H]6[C@H](OC)[C@@H]5[C@](O)(C[C@@H]6OC)[C@](O)([C@@H](OC)[C@H]23)[C@@H]14,Potency,[3],inactive
COc1cc(CCNCc2ccccc2O)c(OC)cc1C#N,Potency,[3],inactive
CCCCCOc1cc2c(cc1-c1cc(/C=C/C(=O)O)ccc1O)C(C)(C)CCC2(C)C,Potency,[3],inactive
CC1=CC2/C=C(\C)CCC(O)C3OC(C)(C)OC3CC(=O)OC23C(=O)NC(CC(C)C)C3C1C (configuration not stated),Potency,[3],inactive
C=C[C@H]1[C@H](O[C@@H]2O[C@H](CO)[C@@H](O)[C@H](O)[C@H]2O)OC=C2C(=O)OCC[C@H]21,Potency,[3],inactive
C[C@@H]1C(=O)O[C@H]2[C@H](O)[C@@]34[C@@H]5OC(=O)[C@@]3(O[C@@H]3OC(=O)[C@@H](O)[C@@]34[C@H](C(C)(C)C)[C@H]5O)[C@@]12O,Potency,[3],inactive
same,Potency,[2],inactive
COC1=CC(=O)O[C@@H](/C=C/c2ccccc2)C1,Potency,[3],inactive
COC1CC(=O)C23C(=O)NC(CC(C)C)C2C(C)=C(C)C(OO)C3/C=C(\C)CCC(O)C1O (configuration not stated),Potency,[3],inactive
same,Potency,[2],inactive
Cc1c(Cl)cccc1S(=O)(=O)Nc1nc(CC(=O)N2CCN(C)CC2)cs1,Potency,[3],inactive
same,Potency,[2],inactive
C[C@H]1C(=O)O[C@H]2[C@H](O)[C@]34C5OC(=O)[C@]3(O[C@@H]3OC(=O)[C@H](O)C34[C@H](C(C)(C)C)[C@H]5O)C12O (some centres not stated),Potency,[3],inactive
COc1cc(C(=O)O[C@H]2[C@@H]3C=CO[C@@H](O[C@@H]4O[C@H](CO)[C@@H](O)[C@H](O)[C@H]4O)[C@@H]3[C@@]3(CO)O[C@@H]23)ccc1O,Potency,[3],inactive
COC1CC(O[C@H]2CC[C@@]3(C)C(=CCC4C3C(O)[C@@H](O)[C@]3(C)[C@@H](C(C)=O)CC[C@]43O)C2)OC(C)C1OC1CC(OC)C(OC2OC(C)C(O)C(O)C2O)C(C)O1 (some centres not stated),outcome,[3],inactive [at 9.29 µM]
same,outcome,[2],inactive [at 9.29 µM]
COc1c(C(C)C)cc2c(c1O)[C@@]1(C(=O)O)CCCC(C)(C)C1CC2 (some centres not stated),Potency,[3],inactive
same,Potency,[2],inactive
CC[C@H]1[C@@H]2C[C@H]3[C@@H]4N(C)c5ccccc5[C@]45C[C@@H](C2[C@H]5O)N3[C@@H]1O (some centres not stated),Potency,[1],inactive
same,Potency,[2],inactive
NCC(O)c1cccc(O)c1 (configuration not stated),Potency,[1],inactive
same,Potency,[2],inactive
COC(=O)[C@@H]1[C@H]2CC[C@@H](C[C@H]1OC(=O)c1ccccc1)N2C,Potency,[1],inactive
same,Potency,[2],inactive
Cc1ccccc1-n1c(C)nc2ccccc2c1=O,Potency,[1],inactive
same,Potency,[2],inactive
O=C1OC2(c3cc(Br)c(O)cc3Oc3c2cc(Br)c(O)[c]3[Hg])c2ccccc21 (configuration not stated),Potency,[1],inactive
same,Potency,[2],inactive
COC(=O)C12C(=O)C(C)(O)C(=O)C1(C)C(C)=CC1C34CCC(OC3=O)C(C)(CO)C4CCC12C (configuration not stated),Potency,[3],inactive
ClCC1CO1 (configuration not stated),Potency,[1],inactive
same,Potency,[2],inactive
CN1C(=O)N(c2ccc(C#N)c(C(F)(F)F)c2)C(=O)[C@]1(CO)c1ccccc1,Potency,[3],inactive
C1=C2CCCN[C@H]2[C@@H]2C[C@H]1[C@H]1CCCCN1C2,Potency,[3],inactive
same,Potency,[2],inactive
